The values that follow come from PubChem BioAssay (Tox21).

Values without a mark were called inactive. The source made the active and inactive calls. The call rests on the fitted dose curve; in most records, active means well fitted curve in the direction sought with a large enough effect in the repeat runs; inconclusive means weak or mixed curves; inactive means flat fitted curve, though single readings scatter.
On the % scale 0 is the no-effect control and ±100 the full control effect.

The nature of the assay: qHTS assay to test for compound auto fluorescence at 590 nm (red) in HepG2 cell free culture (AID 720684). Conditions: cell-free medium autofluorescence, red 540/590 nm; series mostly up to 91.3 µM; fluorescence, % of Rose Bengal: at the top concentration. An excerpt: U.S. Tox21 Program National Center for Advancing Translational Sciences [NCATS] NIH Chemical Genomics Center [NCGC] U.S. Environmental Protection Agency [EPA] National Institutes of Environmental Health Sciences [NIEHS] National Toxicology Program [NTP] U.S. Food and Drug Administration [FDA] Tox21 Assay Overview: Compound auto fluorescence often interferes with screening of the compound library against various biological targets and signaling pathways. Some of these compounds may have fluorophoric properties. Such properties may interfere with the assay outputs resulting in false positives and/or negatives. To decrease such complications and ensure the compound activities are relevant in terms of biological response, the Tox21 10K compound library was screened for auto fluorescence. From the fluorophores used as reporter signals in our screening assays, the auto fluorescence equivalencies of compounds against three fluorophores have been evaluated: Triamterene, Fluorescein and Rose Bengal sodium for blue, green and red fluorescence, respectively. The fluorescence intensities were measured using Excitation/Emission wavelengths at 405/460nm, 485/535nm and 540/590nm for blue, green and red labels, respectively. This assay includes the red fluorescence data.
Tox21 Assay Protocol Summary: 5 uL of culture medium (MEM containing 10% FBS) per well was dispensed into black wall/clear bottom 1536-well plates using a Multidrop Combi Dispenser (ThermoFisher Scientific, Waltham, MA). After 23 nL compound or DMSO vehicle was transferred into assay plate by a pintool work station (Kalypsys, San Diego, CA), fluorescence intensities in the assay plates were measured by an Envision (PerkinElmer, Shelton, CT) plate reader using three labels for measuring blue, green and red fluorescence at […] 460, 535 and 590nm respectively.
In general terms: qHTS replaces the single test concentration by a dilution series.
For `C(/C=C/C=C/Nc1ccccc1)=Nc1ccccc1`, the “fluorescence, % of Rose Bengal” value was -0.371%. Regarding `CCc1ccc(C(=O)C(C)CN2CCCCC2)cc1` (stereo not given), the “fluorescence, % of Rose Bengal” value is 0.0775% [at 46 µM].

As for `C=CC(C)(O)CC/C=C(/C)CCC=C(C)C` (stereo not given), the “fluorescence, % of Rose Bengal” value was -0.0641%.

On to `CCCCCCOC(=O)c1ccccc1`, for which the “fluorescence, % of Rose Bengal” value was -0.002%. As to `CCCCCCC/C=C/C=O`, the “fluorescence, % of Rose Bengal” value is -0.0249%. On to `COc1ccc(C(=O)c2ccc(C)cc2)c(O)c1`, for which the result was inactive. As for `CCCCCCCCCCCCN1CCOCC1`, the “fluorescence, % of Rose Bengal” value was -0.0033%. For the compound `CC/C=C/CCO`, the “fluorescence, % of Rose Bengal” value was 0.0382% [at 95.7 µM].

Take `COc1cc(CNC(=O)CCCC/C=C/C(C)C)ccc1O`: the result was inactive. With `CCCCCCCCCCCCCCCCC(=O)O`, the “fluorescence, % of Rose Bengal” value is 0.0343% [at 46 µM]. Turning to `CCN(CCCCOC(=O)c1ccc(OC)c(OC)c1)C(C)Cc1ccc(OC)cc1` (stereo not given), the fluorescence, % of Rose Bengal was 0.006% [at 18.6 µM]. The same measure, in the same setting: the figure for `O=[N+]([O-])c1ccccc1CCO` is -0.367% [at 95.7 µM]; for `CC(=O)c1cccnc1` it is -0.31%.

`N#Cc1ccc(CC(=O)c2cccc(C(F)(F)F)c2)cc1`: the “fluorescence, % of Rose Bengal” value was -0.048%. For the compound `CC(C)Oc1ccccc1O`, the “fluorescence, % of Rose Bengal” value is -0.332%. For the compound `O=C(OCCCCCOC(=O)c1ccccc1)c1ccccc1`, the “fluorescence, % of Rose Bengal” value was 0.0345%. On to `C=CC(O)CCCCC` (stereo not given), for which the “fluorescence, % of Rose Bengal” value is -0.0309%.

Take `Clc1ccccc1-c1nc(-c2ccncc2)no1`: the “fluorescence, % of Rose Bengal” value was -0.076% [at 46 µM]. `CCOc1ccc2c(c1)C(C)CC(C)(C)N2` (stereo not given): the “fluorescence, % of Rose Bengal” value is -0.271%. For the compound `CCC[Si](OC)(OC)OC`, the “fluorescence, % of Rose Bengal” value was 0.0233%.

With `O=Cc1ccc([N+](=O)[O-])cc1`, the “fluorescence, % of Rose Bengal” value is -0.188%. Regarding `Cc1c(Nc2ncccc2C(=O)O)cccc1C(F)(F)F`, the fluorescence, % of Rose Bengal was 0.0144% [at 18.6 µM].

For the compound `Nc1ccccc1Nc1ccccc1`, the “fluorescence, % of Rose Bengal” value is 0.176%. `CCCC1CCOC(C)S1` (stereo not given): the “fluorescence, % of Rose Bengal” value is 0.0195%.

Take `CCOc1ccc(NC(C)=O)cc1N`: the “fluorescence, % of Rose Bengal” value was 0.0409% [at 95.7 µM]. As to `CC(C)(Cc1c[nH]c2ccccc12)NCC(O)COc1ccccc1C#N` (stereo not given), the “fluorescence, % of Rose Bengal” value is -0.138% [at 46 µM]. On to `CC(=O)CC/C=C(\C)CC/C=C(\C)CC/C=C(\C)CCC=C(C)C`, for which the “fluorescence, % of Rose Bengal” value is -0.0633% [at 46 µM].

For `CCC(C)CCCC(C)(C)O` (stereo not given), the “fluorescence, % of Rose Bengal” value was -0.0159%. Consider `Cc1cc(SC2=C(O)C[C@@](CCc3ccc(N)cc3)(C(C)C)OC2=O)c(C(C)(C)C)cc1CO`, for which the “fluorescence, % of Rose Bengal” value is -0.0467%. Consider `CCc1cnc(C(=O)O)c(C(=O)O)c1`, for which the “fluorescence, % of Rose Bengal” value was -0.0439% [at 95.7 µM].

In the case of `CC(O)CN` (stereo not given), the “fluorescence, % of Rose Bengal” value was 0.0002%. Take `C[C@@H](O)[C@H]1C(=O)N2C(C(=O)O)=C(S[C@@H]3CN[C@H](CNS(N)(=O)=O)C3)[C@H](C)[C@H]12`: the “fluorescence, % of Rose Bengal” value is -0.233% [at 46 µM]. With `CC(CCl)OC(C)CCl` (stereo not given), the “fluorescence, % of Rose Bengal” value was 0.143%.

For `CCC(C)C1N=C(C)C(C)S1` (stereo not given), the “fluorescence, % of Rose Bengal” value is -0.153%.

Take `O=C(Nc1ccccc1)c1cc([N+](=O)[O-])ccc1Cl`: the “fluorescence, % of Rose Bengal” value was 0.237%. As for `CC1(C)[C@@H]2CC[C@]3(C2)[C@@H]1C(=O)CCC3(C)C`, the “fluorescence, % of Rose Bengal” value is -0.244%. As to `FC(F)(Cl)C(F)(Cl)Cl`, the “fluorescence, % of Rose Bengal” value is -0.0198%. In the case of `CC(=O)Nc1cccc(N)c1`, the “fluorescence, % of Rose Bengal” value was 0.384% [at 95.7 µM]. In the case of `O=C(O)c1ccccc1-n1cc(C(=O)O)c(=O)c2cc(Nc3c(F)cc(F)cc3Cl)c(Cl)cc21`, the “fluorescence, % of Rose Bengal” value is 0.154%.

Consider `CCCCOC(=O)CC#N`, for which the “fluorescence, % of Rose Bengal” value is 0.095% [at 95.7 µM].
